Test systems include K-562 leukemia; MALME-3M melanoma; MDA-MB-231 breast; RXF 393 renal; SF-268 CNS; SF-295 CNS; SF-539 CNS; UACC-257 melanoma; M14 melanoma; HCT-15 colon; SNB-75 CNS; SNB-19 CNS; U251 CNS; PC-3 prostate; SK-MEL-5 melanoma; UACC-62 melanoma; LOX IMVI melanoma; SK-MEL-28 melanoma; SK-MEL-2 melanoma; HT29 colon.
Test in all cases: NCI-60 one-dose screen, 48 h (100 = growth as untreated, 0 = no growth, -100 = all killed)
Common to all, as to conditions: 10 µM unless noted

About 83,000 compounds went through this panel and 20% of them were active in at least one assay; those are over-represented in the sample as a whole.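 Cells were grown in 96-well plates and exposed to the test compound at a single concentration for 48 hours; results are reported as percent growth, with values below 10 considered active.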 Unmarked numbers belong to inactive results. Active and inactive are the calls of the source.

`CN1CCN(Cc2ccc(NC(=O)c3cncc(C#Cc4cnc5ccc(N6CCSCC6)nn45)c3)cc2C(F)(F)F)CC1`: the growth with K-562 leukemia was -16.2% (active); in the assay on MALME-3M melanoma it was -62.6% (active); in the assay on MDA-MB-231 breast it was -38.4% (active); with RXF 393 renal it was -87.3% (active); with SF-268 CNS, -52.9% (active); in the assay on SF-295 CNS, -36.2% (active). Also, the growth in the assay on SF-539 CNS is -94.2% (active); in the assay with UACC-257 melanoma it was 31.1%; with M14 melanoma, -81.6% (active); in the assay on HCT-15 colon it was -38.9% (active); with SNB-75 CNS, -67.4% (active); in the assay on SNB-19 CNS, -12.6% (active). Besides, the growth is -91.6% (active) in the assay on U251 CNS; 1.39% (active) in the assay with PC-3 prostate; 7.81% (active) in the assay on SK-MEL-5 melanoma; -30.5% (active) in the assay with UACC-62 melanoma; -89.8% (active) with LOX IMVI melanoma; -48.1% (active) with SK-MEL-28 melanoma. Moreover, in the assay with SK-MEL-2 melanoma, the growth is -89.1% (active).
`Cc1nc2cnc(N)c(C#Cc3cncc(C(=O)Nc4ccc(Cl)c(C(F)(F)F)c4)c3)c2nc1C`: the growth with K-562 leukemia was -15% (active); in the assay on MALME-3M melanoma it was 39.9%; with MDA-MB-231 breast it was 7.63% (active); in the assay with RXF 393 renal it was -18% (active); with SF-268 CNS, 52.6%; in the assay with SF-295 CNS it was 88.5%. The growth with SF-539 CNS was -12.9% (active); in the assay on UACC-257 melanoma, 77.7%; in the assay with M14 melanoma it was 29.9%; in the assay on HCT-15 colon, 52.6%; with SNB-75 CNS, 44.6%; in the assay on SNB-19 CNS, 90%. The growth in the assay on U251 CNS was 77.4%; in the assay with PC-3 prostate, 85.3%; in the assay on SK-MEL-5 melanoma, 86.9%; in the assay on UACC-62 melanoma it was 39.7%; with LOX IMVI melanoma, -77.4% (active); in the assay with SK-MEL-28 melanoma it was 44.4%. In the assay with SK-MEL-2 melanoma, the growth is 14.4%.
Consider `C/C(=N/NC(N)=S)c1ccc(Nc2nc(SCC(C)C)nc(-c3ccc(F)cc3)c2C#N)cc1`, for which the growth with K-562 leukemia was 4.78% (active); with MALME-3M melanoma, 24.9%; in the assay with MDA-MB-231 breast, 15%; in the assay on RXF 393 renal, -45.4% (active); in the assay with SF-268 CNS, 25.3%; in the assay on SF-295 CNS it was -69.8% (active). Besides, the growth was -58.6% (active) with SF-539 CNS; 63.3% in the assay on UACC-257 melanoma; 28.3% in the assay with M14 melanoma; 25.2% in the assay on HCT-15 colon; 80.6% with SNB-75 CNS; 15.4% in the assay with SNB-19 CNS. In addition, the growth was -39.6% (active) in the assay with U251 CNS; -14.5% (active) in the assay on PC-3 prostate; 37.3% in the assay on SK-MEL-5 melanoma; -18.4% (active) in the assay on UACC-62 melanoma; -20% (active) with LOX IMVI melanoma; -9.66% (active) with SK-MEL-28 melanoma. For the same compound, the growth in the assay with SK-MEL-2 melanoma was 11.1%.
As to `Cc1cc2nc3c4cc(Cl)ccc4n(CC(=O)NCCN(C)C)c3nc2cc1C`, the growth with K-562 leukemia is -32.9% (active); with MALME-3M melanoma it was -66.9% (active); in the assay with MDA-MB-231 breast, 53.2%; in the assay on RXF 393 renal, 61.1%; in the assay on SF-268 CNS, 83%; in the assay with SF-295 CNS, 93.5%. The growth was 21.8% in the assay on SF-539 CNS; 105% in the assay with UACC-257 melanoma; -88.7% (active) in the assay with M14 melanoma; -7.4% (active) in the assay on HCT-15 colon; 64.1% with SNB-75 CNS; 81.5% with SNB-19 CNS. For the same compound, the growth with U251 CNS is -38% (active); in the assay on PC-3 prostate, 60.8%; with SK-MEL-5 melanoma, 89.8%; with UACC-62 melanoma, 79.4%; with SK-MEL-28 melanoma, -88.6% (active).
For `COc1cccc(COc2ccc(/C=C3/C(=O)Nc4cc(Cl)ccc43)cc2)c1`, the growth in the assay with MALME-3M melanoma was 96.7%; in the assay with MDA-MB-231 breast, 78.2%; in the assay on RXF 393 renal, 88.7%; in the assay on SF-268 CNS, 99.5%; in the assay with SF-295 CNS, 103%; in the assay with SF-539 CNS it was 93%. Moreover, the growth was 104% in the assay with UACC-257 melanoma; 104% in the assay on M14 melanoma; 99.6% in the assay with HCT-15 colon; 93.8% with HT29 colon; 84.2% in the assay on SNB-75 CNS; 97.5% with SNB-19 CNS. Besides, the growth was 98.9% with U251 CNS; 84.5% with PC-3 prostate; 93% in the assay with SK-MEL-5 melanoma; 86.7% with UACC-62 melanoma; 97.9% in the assay with LOX IMVI melanoma; 102% in the assay on SK-MEL-28 melanoma. For the same compound, the growth with SK-MEL-2 melanoma is 107%.
`CC(=O)c1ccc(Nc2nc(SC(C)C)nc(-c3ccccc3)c2C#N)cc1`: the growth with K-562 leukemia is 92.6%; with MALME-3M melanoma, 112%; with MDA-MB-231 breast, 95.7%; in the assay on RXF 393 renal, 103%; in the assay on SF-268 CNS it was 91.9%; in the assay with SF-295 CNS it was 109%. Also, the growth was 95.5% in the assay on SF-539 CNS; 108% in the assay on UACC-257 melanoma; 118% with M14 melanoma; 101% in the assay on HCT-15 colon; 92.3% in the assay on SNB-75 CNS; 87.2% in the assay on SNB-19 CNS. Also, the growth in the assay with U251 CNS is 89.5%; with PC-3 prostate, 88.1%; in the assay on SK-MEL-5 melanoma it was 98.1%; with UACC-62 melanoma it was 82.3%; with LOX IMVI melanoma, 95.1%; in the assay with SK-MEL-28 melanoma, 104%. Besides, the growth in the assay with SK-MEL-2 melanoma is 117%.
Take `O=C(CSc1nnc(-c2ccc3nc(-c4ccc(Cl)cc4)[nH]c3c2)o1)Nc1ccc(C(=O)/C=C/c2ccc(Cl)cc2)cc1`: the growth was 81.4% with K-562 leukemia; 102% with MALME-3M melanoma; 90.6% with MDA-MB-231 breast; 104% with RXF 393 renal; 99.9% in the assay with SF-268 CNS; 93% with SF-295 CNS. Also, the growth in the assay with SF-539 CNS was 84.3%; in the assay with UACC-257 melanoma, 107%; with M14 melanoma, 102%; in the assay with HCT-15 colon, 89.8%; in the assay on SNB-75 CNS, 90.9%; in the assay on SNB-19 CNS it was 99.5%. The growth was 82.2% with U251 CNS; 87.7% in the assay with PC-3 prostate; 93.7% in the assay with SK-MEL-5 melanoma; 83.2% with UACC-62 melanoma; -24.2% (active) in the assay on LOX IMVI melanoma; 106% in the assay with SK-MEL-28 melanoma. Further, the growth with SK-MEL-2 melanoma is 111%.
Regarding `CCOC(=O)c1c(Nc2ccccc2)nn2c(N)c(C#N)c(-c3ccc(OC)cc3)nc12`, the growth with MALME-3M melanoma is 61.1%; in the assay on MDA-MB-231 breast, 78.1%; in the assay with RXF 393 renal it was 46%; with SF-268 CNS, 61.9%; in the assay on SF-295 CNS it was 42.8%; in the assay with SF-539 CNS it was 52.1%. For the same compound, the growth in the assay with UACC-257 melanoma is 95.4%; in the assay on M14 melanoma it was 78.6%; in the assay on HCT-15 colon, 84.6%; in the assay with HT29 colon, 76.7%; in the assay with SNB-75 CNS, -15.3% (active); with SNB-19 CNS, 76.5%. The growth in the assay with U251 CNS is 71.3%; in the assay with PC-3 prostate, 66.1%; in the assay with SK-MEL-5 melanoma, 87.4%; in the assay with UACC-62 melanoma, 80.4%; in the assay with LOX IMVI melanoma it was 71%; with SK-MEL-28 melanoma it was 78.4%. In addition, the growth in the assay on SK-MEL-2 melanoma is 89.2%.
